DUSP3 inh – inhibitors of human VHR1 phosphatase (DUSP3); inhibition, % at 20 µM; 50,000 compounds, 0.7% hits; P51452; recombinant VHR phosphatase, colorimetric substrate read-out; in the data active = inhibition above about 60%
Target sequence (P51452 whole entry, looked up): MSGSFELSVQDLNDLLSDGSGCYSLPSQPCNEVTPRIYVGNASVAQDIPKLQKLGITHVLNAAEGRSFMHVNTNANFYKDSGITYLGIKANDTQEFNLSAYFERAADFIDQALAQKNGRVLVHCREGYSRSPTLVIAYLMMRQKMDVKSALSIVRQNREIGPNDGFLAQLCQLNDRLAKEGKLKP
Active calls of the source: *. Only a selection was taken, and hits are over-represented in it overall.

SMILES	DUSP3 inh
COc1ccc(C(=O)Nc2cc(Cl)ccc2Cl)cc1NC(=O)C(c1ccccc1)c1ccccc1	-6
CCCOc1ccc(C(=O)c2ccc(F)cc2)cc1OCCC	-4
Cc1cc(Br)ccc1N1C(=O)CCC1=O	3
CCOc1cc(/C=C2/C(=O)NC(=O)N(C)C2=O)cc(Cl)c1O	-25
O=C(Cn1cc(C=C2C(=O)NC(=S)NC2=O)c2ccccc21)Nc1ccccc1	13
Cc1ccc(C)n1-c1ccc(C(=O)O)c(O)c1	97*
O=C1C(=O)N(CC2CCCO2)C(c2cccc([N+](=O)[O-])c2)/C1=C(/O)c1ccccc1 (stereo not given)	5
CC(C)C1=NN2C(=N)/C(=C/c3ccc(-c4cccc([N+](=O)[O-])c4)o3)C(=O)N=C2S1	16
COc1ccc(Br)cc1C(=O)Nc1cccnc1	-9
O=C(c1cccnc1)N1N=C(c2ccccc2)CC1(O)C(F)(F)C(F)(F)C(F)(F)F (stereo not given)	18
CCOC(=O)C1=NNC(C(=O)c2ccc(Cl)cc2)C1c1ccc(OC)cc1 (stereo not given)	115*
Cc1ccc2oc(-c3ccc(NC(=O)c4cc5ccccc5o4)cc3)nc2c1	-15
CCOc1ccc(C(NC(C)=O)c2ccc(OC)cc2)cc1 (stereo not given)	-1
N#Cc1c(N)sc2c1CCN(Cc1ccccc1)C2	102*
CCOC(=O)c1c(N)sc(C)c1-c1ccc(OCC)cc1	5
CC1=CC(=O)C=C/C1=N\S(=O)(=O)c1ccc(C)cc1	28
COc1ccc(OCC(=O)Nc2sc3c(c2C(N)=O)CCCC3)cc1	-20
O=[N+]([O-])c1ccc(N/N=C/c2ccc(-c3ccc(Cl)cc3)o2)cc1	-6
Nc1ccc(C2=Nc3cccc4cccc(c34)N2)cc1	85*
COc1cccc(N2C(=O)CC(N3CCC(C)CC3)C2=O)c1 (stereo not given)	-5
O=C1NC(=S)N/C1=C/c1ccc(-c2cccc(Cl)c2Cl)o1	-8
CCOc1cc(C2Nc3ccccc3NC3=C2C(=O)CC(c2ccccc2)C3)cc(Br)c1O (stereo not given)	99*
O=C1CC(c2ccccc2)CC2=C1C(c1cccc(Cl)c1Cl)Nc1ccccc1N2 (stereo not given)	2
COc1ccc(-c2cc(C(F)(F)F)n3ncc(C(=O)N4CCN(Cc5ccccc5)CC4)c3n2)cc1	18
Cc1cc(C)cc(NC(=O)/C=C/c2ccc(C)o2)c1	32
SMILES	DUSP3 inh
O=C1NC(=S)S/C1=C/c1cc(I)c(O)c(I)c1	0
COC(=O)c1c(-c2ccc(C(C)(C)C)cc2)csc1N	95*
O=C1NC(=S)N(c2cccc(Br)c2)C(=O)/C1=C/c1ccc(Cl)cc1	19
O=C(c1c(Cl)cccc1Cl)N1CCOCC1	2
COc1ccccc1NC(=O)C1C2C3CCC(C3)C12 (stereo not given)	-23
O=[N+]([O-])c1ccc(S(=O)(=O)N/N=C/c2ccc3c(c2)OCO3)cc1	-19
CC(C)OC(=O)COc1ccc2c(c1)oc(=O)c1ccccc12	-7
O=C1NC(=O)N(c2ccc(Cl)cc2)C(=O)/C1=C/c1ccc(F)cc1	-15
Cc1cccc(OCC(=O)Nc2ccccc2C(F)(F)F)c1	-22
Cc1sc(NC(=O)CCN2C(=O)c3ccccc3C2=O)nc1-c1ccccc1	4
CSc1ccc(C2CC(=O)Nc3c2cc(Br)c2ccccc32)cc1 (stereo not given)	28
NC1=NC(=O)/C(=C\c2ccc(-c3ccccc3Cl)o2)S1	-11
CCCC1=NN2C(=N)/C(=C/c3ccc(OCc4ccccc4Cl)cc3)C(=O)N=C2S1	3
CC1(C)c2ssc(=S)c2-c2ccccc2N1C(=O)CN1CCOCC1	97*
CCOC(=O)C1=NNC2C(=O)N(c3ccccc3C)C(=O)C12 (stereo not given)	-5
COc1cc(/C=N/n2c(C)nnc2C)cc(OC)c1O	6
COc1ccc(CC2S/C(=N\N=C\c3ccc(C(C)C)cc3)NC2=O)cc1 (stereo not given)	-8
O=C(O)c1cccc(NC(=O)c2cc(S(=O)(=O)N(CCO)CCO)ccc2Cl)c1	-6
O=C(Nc1ccc(S(=O)(=O)Nc2nccs2)cc1)c1ccc(Cl)cc1	-3
CCOc1ccc2nc(SCC(=O)Nc3ccc4nc(SCC(=O)NC5CC5)sc4c3)sc2c1	2
Cc1ccc(/C=C2\SC(=S)N(CCS(=O)(=O)O)C2=O)cc1	63*
O=C(/C=C/Nc1cc(Cl)ccc1O)c1cccs1	-1
Cc1c(N2C(=O)/C(=C\c3cccnc3)SC2=S)c(=O)n(-c2ccccc2)n1C	4
COc1ccc(C2CC(=O)C3=C(C2)Nc2ccccc2NC3c2ccccc2)cc1 (stereo not given)	23
CCOC(=O)C1=NNC2C(=O)N(c3cccc(Br)c3)C(=O)C12 (stereo not given)	-20
SMILES	DUSP3 inh
C=CCN1C(=O)/C(=C\c2ccc(OCC)cc2)C(=O)NC1=S	20
CC(=O)Nc1ccc(NC(=O)c2cccc(F)c2)cc1	0
O=C1C2C3C=CC(C2C(=O)N1C1CCCCC1)C1C(=O)N(C2CCCCC2)C(=O)C31 (stereo not given)	106*
COC(=O)c1ccc(Cl)c(S(=O)(=O)N2CCOCC2)c1	-9
O=C(Cn1cc(/C=C2\NC(=O)NC2=O)c2ccccc21)Nc1ccccc1	-15
Cc1ccc(N(C(=O)COc2ccc(Cl)cc2Cl)C2C=CS(=O)(=O)C2)cc1 (stereo not given)	27
O=C1/C(=C/c2ccc(Cl)cc2)SC(=S)N1CCS(=O)(=O)O	80*
O=C(Oc1ccc(/C=N/O)cc1)c1ccc(Br)cc1	104*
CCOc1ccc([C@H]2[C@H](C(=O)c3ccccc3)N3c4ccccc4C=CC3C2(C#N)C#N)cc1 (stereo not given in full)	1
O=C(Nc1cccc2ccccc12)C1C(c2ccccc2)=C1c1ccccc1	100*
O=C1C(Cl)=C/C(=N\S(=O)(=O)c2ccc(Cl)cc2)C(Cl)=C1Cl	96*
O=C(/C=C/c1ccccc1F)c1c(-c2ccccc2)c2ccccc2[nH]c1=O	31
Cc1cc(NS(=O)(=O)c2ccc(NC(=O)c3cc(Cl)cc(Cl)c3)cc2)no1	-28
Cc1ccc([N+](=O)[O-])cc1-c1ccc(/C=C2/C(=O)NC(=O)N(c3ccccc3)C2=O)o1	43
CCOC(=O)c1ccc2c(c1)C1C=CCC1C(c1cccc3ccccc13)N2 (stereo not given)	40
Cc1ccc(N(CC(=O)NC2CCCC2)S(=O)(=O)c2ccc(F)cc2)cc1	-35
CSc1ccc(/C=N/NC(=O)COc2cccc(C)c2)cc1	-5
COc1ccccc1N1C(=O)C(=Cc2cccn2C)C(=O)NC1=S	77*
CSCCC(C(=O)O)N1C(=O)/C(=C\c2ccc(-c3ccc([N+](=O)[O-])cc3)o2)SC1=S (stereo not given)	81*
COc1ccc(C(C)NC(=O)CN(c2ccccc2C)S(=O)(=O)c2ccc(C)cc2)cc1 (stereo not given)	-4
Cc1cc2c(cc1C)NC(c1c(F)cccc1F)C1=C(CC(C)(C)CC1=O)N2 (stereo not given)	-9
CCN1C(=O)/C(=C\c2ccc(-c3ccc(F)cc3)o2)SC1=S	-5
O=c1c2ccccc2nc(/C=C/c2c[nH]c3ccccc23)n1-c1cccc([N+](=O)[O-])c1	4
Cc1nc(NC(=O)c2ccccc2)sc1-c1csc(Nc2cccc(C(=O)O)c2)n1	-8
C=C(C)CSc1nnc2n(-c3ccc(OC)cc3)c(=O)c3c4c(sc3n12)CCCC4	5
SMILES	DUSP3 inh
Cc1ccc(/C=C2/SC(=S)N(NC(=O)c3ccccc3Br)C2=O)o1	-10
O=C1NC(=O)N(c2ccc(Cl)cc2)C(=O)/C1=C\c1ccc(-c2ccccc2[N+](=O)[O-])o1	-8
CCOC(=O)c1[nH]cnc1C(=O)Nc1ccc(Br)cc1	-22
CN(C)c1ccc(C2Nc3ccc(C(=O)c4ccccc4)cc3NC3=C2C(=O)CCC3)cc1 (stereo not given)	17
COc1ccc(/C=C2\C(=O)NC(=O)N(c3cccc(Br)c3)C2=O)cc1OC	9
COc1ccccc1NC(=S)NC(NC(=O)c1cc(OC)c(OC)c(OC)c1)C(Cl)(Cl)Cl (stereo not given)	5
Cc1ccc(OCC(=O)Nc2sc3c(c2C(N)=O)CCC3)c(C)c1	16
O=C1C=CC(=O)N1c1ccccc1N1C(=O)C=CC1=O	84*
